Several values for one entry are separate records, joined by “and”; a condition that tells them apart may be missing. Identical values can stand only once. Potency and affinity values are given separately.
Each compound was assayed on Klebsiella pneumoniae. Details: Concentration 32 ug.mL-1; ASSAY_TEST Inhibition of Bacterial Growth; detection method Absorption (OD600); MEDIA CAMHB; plate type 384well; NBS; CORNING #3640; time 18 hr.

`CN(C)C(=O)Oc1ccc(CCl)c2cccnc12` was tested. Which Inhibition did it give?
Its Inhibition is 13.45%.

`Nc1c2c(nc3c1C(c1ccccc1)CC(=O)N3)CCCC2` (configuration not stated) was tested. Which Inhibition did it give?
Its Inhibition is 11.64%.

How did the Inhibition turn out when `Cc1nc(N)c(C#N)cc1C(=O)O` was run?
The Inhibition was -3.56%.

`Cc1ccc(S(=O)(=O)N2[C@H]3CC[C@@H]2CC3)cc1` was tested. Which Inhibition did it give?
The Inhibition was 13.85%.

For `NNC(=O)c1cn(Cc2ccccc2)c2ccccc12`, which Inhibition is on record?
Its Inhibition is 10.74%.

How did the Inhibition turn out when `CNCc1cn(C)c2ccc(OC)cc12.Cl` was run?
Its Inhibition is 11.42%.

How did the Inhibition turn out when `COc1ccc2c(c1)cc(C[N+](C)(C)C)n2C.[I-]` was run?
Its Inhibition is 16.42%.

Which Inhibition does the source give for `C#CCN(C)Cc1cc2cc(OCCCC3CCN(Cc4ccc(OC(=O)N(C)C)c5ncccc45)CC3)ccc2n1C` here?
Its Inhibition is 4.78%.

Which Inhibition does the source give for `CN1CC=C(c2cccn2C)CC1` here?
The Inhibition was 7.84%.

Which Inhibition does the source give for `CCOC(=O)c1cc2cc(OC(=O)NC3CCN(Cc4ccccc4)CC3)ccc2[nH]1` here?
Its Inhibition is 1.99%.

For `CCOC(=O)c1cn(Cc2ccccc2)c2ccccc12`, which Inhibition is on record?
Its Inhibition is 3.42%.

With `CCOC(=O)C1=C(OC)OC(=O)CC1c1ccccc1` (configuration not stated) as the compound, how does the Inhibition read?
The Inhibition was 18.96%.

`C#CCN(C)Cc1cc2cc(OC(=O)N(C)C)ccc2n1C` was tested. Which Inhibition did it give?
The Inhibition was -2.9%.

With `CCOc1nc2nc(C)c(C(=O)O)cc2c(-c2ccccc2)c1C#N` as the compound, how does the Inhibition read?
Its Inhibition is 7.3%.

For `Nc1c2c(nc3ccccc13)CCN(Cc1ccccc1)C2`, which Inhibition is on record?
The Inhibition was 4.75%.

How did the Inhibition turn out when `O=C(N1[C@H]2CC[C@@H]1C(c1nnn[nH]1)C2)C(F)(F)F` (some centres not stated) was run?
The Inhibition was 13.67%.

`C#CCN1CCc2nc3nc(OC)c(C#N)cc3c(N)c2C1` was tested. Which Inhibition did it give?
The Inhibition was 9.96%.

For `O=C(CBr)NCc1ccccc1`, which Inhibition is on record?
The Inhibition was 15.98%.

Which Inhibition does the source give for `CC1CC(=O)Nc2nc3c(c(N)c21)CCCC3` (configuration not stated) here?
The Inhibition was 14.16%.

Which Inhibition does the source give for `COc1ccc(C=C(C#N)C#N)cc1OC` here?
Its Inhibition is 6.42%.

With `COc1cc(C2C(C#N)=C(N)Oc3c2ccc2ccccc32)cc(OC)c1OC` (configuration not stated) as the compound, how does the Inhibition read?
Its Inhibition is 3.14%.

With `N#CC(C#N)=Cc1ccc(Cl)cc1` as the compound, how does the Inhibition read?
Its Inhibition is 17.25%.

For `Cl.ClCCN1CCCCC1`, which Inhibition is on record?
The Inhibition was 11.31%.

`C#CCN1CCc2nc3nc(Cl)c(C#N)cc3c(N)c2C1` was tested. Which Inhibition did it give?
The Inhibition was 7.38%.

With `C#CCN(C)Cc1cc2cc(OCc3ccc(OC(=O)N(C)C)c4ncccc34)ccc2n1C` as the compound, how does the Inhibition read?
Its Inhibition is -0.57%.

How did the Inhibition turn out when `Cl.ClCCN1CCCC1` was run?
The Inhibition was 3.45%.

For `Cc1ccccc1C=C(C#N)C#N`, which Inhibition is on record?
Its Inhibition is -3.33%.

For `C#CCN1CCc2nc3ncccc3c(N)c2C1.Cl`, which Inhibition is on record?
The Inhibition was 8.58%.

How did the Inhibition turn out when `N#CCC(=O)c1ccccc1` was run?
The Inhibition was 12.74%.

With `OCC(Cc1cnc[nH]1)NCc1ccccc1` (configuration not stated) as the compound, how does the Inhibition read?
The Inhibition was 4.01%.

`N#Cc1cc(C#N)c(N2C3CCC2CC3)nc1N` was tested. Which Inhibition did it give?
Its Inhibition is -5.68%.

Which Inhibition does the source give for `CCOC(=O)C1=C(C)OC(=O)CC1c1ccccc1` (configuration not stated) here?
The Inhibition was 8.11%.

With `CCOC(=O)C1=C(C)NC(=O)CC1c1ccccc1` (configuration not stated) as the compound, how does the Inhibition read?
The Inhibition was 18.92%.

For `NNCCCc1c[nH]c2ccccc12.O=C(O)/C=C/C(=O)O`, which Inhibition is on record?
The Inhibition was 10.99%.

`Cc1ccc(C=C(C#N)C#N)cc1` was tested. Which Inhibition did it give?
Its Inhibition is 9.23%.

`NNC(=O)c1cccnc1` [NICOTINIC ACID HYDRAZIDE] was tested. Which Inhibition did it give?
The Inhibition was 3.91%.

`[N-]=[N+]=NCC(=O)c1ccc(Br)cc1` was tested. Which Inhibition did it give?
The Inhibition was 7.99%.

`CN1CC=C(c2cccn2C)CC1.Cl` was tested. Which Inhibition did it give?
The Inhibition was 8.46%.

What follows are compounds tested on Candida albicans. Details: 32 ug/mL.

`CN(C)C(=O)Oc1ccc(CCl)c2cccnc12` was tested. Which Inhibition did it give?
Its Inhibition is 4.55%.

How did the Inhibition turn out when `Nc1c2c(nc3c1C(c1ccccc1)CC(=O)N3)CCCC2` (configuration not stated) was run?
The Inhibition was 1%.

Which Inhibition does the source give for `Cc1nc(N)c(C#N)cc1C(=O)O` here?
Its Inhibition is 1.23%.

For `Cc1ccc(S(=O)(=O)N2[C@H]3CC[C@@H]2CC3)cc1`, which Inhibition is on record?
The Inhibition was 3.38%.

Which Inhibition does the source give for `NNC(=O)c1cn(Cc2ccccc2)c2ccccc12` here?
The Inhibition was 0.77%.

`CNCc1cn(C)c2ccc(OC)cc12.Cl` was tested. Which Inhibition did it give?
The Inhibition was 1.37%.

How did the Inhibition turn out when `COc1ccc2c(c1)cc(C[N+](C)(C)C)n2C.[I-]` was run?
Its Inhibition is 1%.

How did the Inhibition turn out when `C#CCN(C)Cc1cc2cc(OCCCC3CCN(Cc4ccc(OC(=O)N(C)C)c5ncccc45)CC3)ccc2n1C` was run?
Its Inhibition is 5.51%.

`CN1CC=C(c2cccn2C)CC1` was tested. Which Inhibition did it give?
Its Inhibition is 3.67%.

For `CCOC(=O)c1cc2cc(OC(=O)NC3CCN(Cc4ccccc4)CC3)ccc2[nH]1`, which Inhibition is on record?
The Inhibition was 0.56%.

For `CCOC(=O)c1cn(Cc2ccccc2)c2ccccc12`, which Inhibition is on record?
The Inhibition was -1.33%.

`CCOC(=O)C1=C(OC)OC(=O)CC1c1ccccc1` (configuration not stated) was tested. Which Inhibition did it give?
The Inhibition was 1.67%.

Which Inhibition does the source give for `C#CCN(C)Cc1cc2cc(OC(=O)N(C)C)ccc2n1C` here?
The Inhibition was 3.66%.

For `CCOc1nc2nc(C)c(C(=O)O)cc2c(-c2ccccc2)c1C#N`, which Inhibition is on record?
Its Inhibition is 1.34%.

With `Nc1c2c(nc3ccccc13)CCN(Cc1ccccc1)C2` as the compound, how does the Inhibition read?
The Inhibition was -0.35%.

Which Inhibition does the source give for `O=C(N1[C@H]2CC[C@@H]1C(c1nnn[nH]1)C2)C(F)(F)F` (some centres not stated) here?
Its Inhibition is 1.81%.

How did the Inhibition turn out when `C#CCN1CCc2nc3nc(OC)c(C#N)cc3c(N)c2C1` was run?
The Inhibition was 0.5%.

`O=C(CBr)NCc1ccccc1` was tested. Which Inhibition did it give?
The Inhibition was 10.2%.

For `CC1CC(=O)Nc2nc3c(c(N)c21)CCCC3` (configuration not stated), which Inhibition is on record?
Its Inhibition is 2.93%.

How did the Inhibition turn out when `COc1ccc(C=C(C#N)C#N)cc1OC` was run?
Its Inhibition is 0.87%.

For `COc1cc(C2C(C#N)=C(N)Oc3c2ccc2ccccc32)cc(OC)c1OC` (configuration not stated), which Inhibition is on record?
The Inhibition was -0.44%.

Which Inhibition does the source give for `N#CC(C#N)=Cc1ccc(Cl)cc1` here?
Its Inhibition is 0.02%.

For `Cl.ClCCN1CCCCC1`, which Inhibition is on record?
Its Inhibition is 4.96%.

With `C#CCN1CCc2nc3nc(Cl)c(C#N)cc3c(N)c2C1` as the compound, how does the Inhibition read?
Its Inhibition is 0.36%.

How did the Inhibition turn out when `C#CCN(C)Cc1cc2cc(OCc3ccc(OC(=O)N(C)C)c4ncccc34)ccc2n1C` was run?
The Inhibition was 1.92%.

`Cl.ClCCN1CCCC1` was tested. Which Inhibition did it give?
Its Inhibition is 5.34%.

`Cc1ccccc1C=C(C#N)C#N` was tested. Which Inhibition did it give?
The Inhibition was -0.55%.

Which Inhibition does the source give for `C#CCN1CCc2nc3ncccc3c(N)c2C1.Cl` here?
Its Inhibition is 2.69%.

How did the Inhibition turn out when `C#CCN1CCc2nc(N)c(C#N)c(-c3ccccc3)c2C1` was run?
The Inhibition was 1.84% and 1.59%.

Which Inhibition does the source give for `N#CCC(=O)c1ccccc1` here?
The Inhibition was 10.4%.

With `OCC(Cc1cnc[nH]1)NCc1ccccc1` (configuration not stated) as the compound, how does the Inhibition read?
The Inhibition was 0.31%.

With `N#Cc1cc(C#N)c(N2C3CCC2CC3)nc1N` as the compound, how does the Inhibition read?
The Inhibition was 3.02%.

`CCOC(=O)C1=C(C)OC(=O)CC1c1ccccc1` (configuration not stated) was tested. Which Inhibition did it give?
The Inhibition was 4.72%.

With `CCOC(=O)C1=C(C)NC(=O)CC1c1ccccc1` (configuration not stated) as the compound, how does the Inhibition read?
Its Inhibition is 2.43%.

For `NNCCCc1c[nH]c2ccccc12.O=C(O)/C=C/C(=O)O`, which Inhibition is on record?
The Inhibition was 1.63%.

For `Cc1ccc(C=C(C#N)C#N)cc1`, which Inhibition is on record?
Its Inhibition is 0.34%.

`NNC(=O)c1cccnc1` [NICOTINIC ACID HYDRAZIDE] was tested. Which Inhibition did it give?
Its Inhibition is 1.56%.

Which Inhibition does the source give for `[N-]=[N+]=NCC(=O)c1ccc(Br)cc1` here?
Its Inhibition is 3.1%.

How did the Inhibition turn out when `CN1CC=C(c2cccn2C)CC1.Cl` was run?
The Inhibition was 3.38%.

Reference: ChEMBL document CHEMBL4513135, “CO-ADD screening of IQOG CSIS (Spain) compounds”
